Assay results reported in PubChem BioAssay (NCI).
This is part of a sample that, as a whole, favours compounds with a hit. Of some 83,000 tested, about 20% had one in any assay.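 Single-concentration screen, 48 h exposure, 96-well plates. Endpoint: percent growth. Below 10 = active.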 Activity calls are given as the source filed them.

What was measured:
Assay in all cases: NCI-60 one-dose screen, 48 h (100 = growth as untreated, 0 = no growth, -100 = all killed)
Conditions in all cases: 10 µM
HT29 colon = test system: HT29 colon
SNB-75 CNS = test system: SNB-75 CNS
SNB-19 CNS = test system: SNB-19 CNS
U251 CNS = test system: U251 CNS
PC-3 prostate = test system: PC-3 prostate
SK-MEL-5 melanoma = test system: SK-MEL-5 melanoma
UACC-62 melanoma = test system: UACC-62 melanoma
LOX IMVI melanoma = test system: LOX IMVI melanoma
SK-MEL-28 melanoma = test system: SK-MEL-28 melanoma
SK-MEL-2 melanoma = test system: SK-MEL-2 melanoma
SN12C renal = test system: SN12C renal
UO-31 renal = test system: UO-31 renal
TK-10 renal = test system: TK-10 renal
ACHN renal = test system: ACHN renal
CAKI-1 renal = test system: CAKI-1 renal
A498 renal = test system: A498 renal
CCRF-CEM leukemia = test system: CCRF-CEM leukemia
MOLT-4 leukemia = test system: MOLT-4 leukemia
SR leukemia = test system: SR leukemia

Measured: growth

COc1cc(-c2cc(/C=C3\C(=O)Nc4cc(Cl)ccc43)[nH]n2)cc(OC)c1OC
inactive: HT29 colon 28.3% | SNB-19 CNS 46.7% | U251 CNS 40.4% | SK-MEL-28 melanoma 19.9% | SK-MEL-2 melanoma 51.9% | SN12C renal 12.1% | UO-31 renal 30.4% | TK-10 renal 60.9% | ACHN renal 58% | CAKI-1 renal 38.8% | A498 renal 50.4% | CCRF-CEM leukemia 13.2% | MOLT-4 leukemia 13.5% | SR leukemia 16.8%
active: SNB-75 CNS -5.23% | PC-3 prostate 4.7% | SK-MEL-5 melanoma -49.5% | UACC-62 melanoma -51.5% | LOX IMVI melanoma 6.79%

COc1cc(Cl)cc(-c2nn(-c3cccc(NC(=O)Nc4ccc(Cl)c(C(F)(F)F)c4)c3)cc2-c2ccncc2)c1
active: HT29 colon 5.57% | U251 CNS -48.3% | PC-3 prostate -13% | SK-MEL-5 melanoma -71.2% | UACC-62 melanoma 6.62% | LOX IMVI melanoma 4.81% | SK-MEL-2 melanoma -34% | ACHN renal 8.78% | CAKI-1 renal 9.38% | A498 renal -9.18% | CCRF-CEM leukemia 1.88% | MOLT-4 leukemia -9.68% | SR leukemia -27.5%
inactive: SNB-75 CNS 14.5% | SNB-19 CNS 28.1% | SK-MEL-28 melanoma 23.6% | SN12C renal 13.8% | UO-31 renal 11.1% | TK-10 renal 37.5%

COc1cc2cc3c(nc2cc1OC)CCN3Cc1ccc(NC(=O)c2ccc(Cl)c(C(F)(F)F)c2)cc1
inactive: HT29 colon 105% | SNB-75 CNS 61.7% | SNB-19 CNS 86.6% | U251 CNS 84.6% | PC-3 prostate 69.6% | SK-MEL-5 melanoma 85% | UACC-62 melanoma 79.9% | LOX IMVI melanoma 89.9% | SK-MEL-28 melanoma 97.9% | SK-MEL-2 melanoma 108% | SN12C renal 91.3% | UO-31 renal 71.9% | TK-10 renal 131% | ACHN renal 84.7% | CAKI-1 renal 84.3% | A498 renal 130% | CCRF-CEM leukemia 91% | MOLT-4 leukemia 56.8% | SR leukemia 70.6%

COC(=O)C1=NNC(=S)N(c2cc(C)[nH]n2)C(=O)C1
inactive: HT29 colon 113% | SNB-75 CNS 93.9% | SNB-19 CNS 98% | U251 CNS 101% | PC-3 prostate 99.1% | SK-MEL-5 melanoma 101% | UACC-62 melanoma 103% | LOX IMVI melanoma 95.9% | SK-MEL-28 melanoma 114% | SK-MEL-2 melanoma 100% | SN12C renal 96.3% | UO-31 renal 76.5% | TK-10 renal 114% | ACHN renal 107% | CAKI-1 renal 92.5% | A498 renal 81.8% | CCRF-CEM leukemia 91.8% | MOLT-4 leukemia 84.1% | SR leukemia 86.3%

COc1ccc(-c2nc(-c3nc4cc(Cl)c(Cl)cc4[nH]3)c3ccccn23)cc1
active: SNB-75 CNS -29.1% | TK-10 renal 2.57%
inactive: HT29 colon 51.4% | SNB-19 CNS 50.5% | U251 CNS 22.6% | PC-3 prostate 57% | SK-MEL-5 melanoma 48.3% | UACC-62 melanoma 88.9% | LOX IMVI melanoma 43.6% | SK-MEL-28 melanoma 62.2% | SK-MEL-2 melanoma 58.1% | SN12C renal 81.8% | UO-31 renal 36% | ACHN renal 28.5% | CAKI-1 renal 43.5% | A498 renal 41.5% | CCRF-CEM leukemia 79.1% | MOLT-4 leukemia 77.3% | SR leukemia 45.6%

Nc1c(C(=O)Nc2ccccc2)sc2nc3c(cc12)CCCC3
inactive: HT29 colon 10.1% | SNB-75 CNS 20.6% | SNB-19 CNS 64% | U251 CNS 21.7% | PC-3 prostate 25.4% | SK-MEL-5 melanoma 31.8% | UACC-62 melanoma 47.8% | LOX IMVI melanoma 53.3% | SK-MEL-28 melanoma 56% | SK-MEL-2 melanoma 51.5% | SN12C renal 40.1% | UO-31 renal 44.7% | TK-10 renal 71.7% | ACHN renal 51.5% | CAKI-1 renal 26.7% | CCRF-CEM leukemia 13.1% | MOLT-4 leukemia 15.7% | SR leukemia 10.8%
active: A498 renal -8.95%

Nc1c(C(=O)Nc2cccc3ccccc23)sc2nc3c(cc12)C(=O)CCC3
active: HT29 colon 8.98% | A498 renal -17.6% | CCRF-CEM leukemia 7.9% | SR leukemia 4.39%
inactive: SNB-75 CNS 20.7% | SNB-19 CNS 55.3% | U251 CNS 15.2% | PC-3 prostate 22.6% | SK-MEL-5 melanoma 12.2% | UACC-62 melanoma 43.2% | LOX IMVI melanoma 29.7% | SK-MEL-28 melanoma 42.8% | SK-MEL-2 melanoma 35.5% | SN12C renal 30.8% | UO-31 renal 53% | TK-10 renal 74.7% | ACHN renal 34.5% | CAKI-1 renal 23.2% | MOLT-4 leukemia 11.1%

N#CCCN1C/C(=C/c2ccc(Br)cc2)C(=O)/C(=C/c2ccc(Br)cc2)C1
inactive: SNB-75 CNS 33.3%
active: HT29 colon -33.8% | SNB-19 CNS -46.6% | U251 CNS -80.8% | PC-3 prostate -34% | SK-MEL-5 melanoma 1.94% | UACC-62 melanoma -75% | LOX IMVI melanoma -71.3% | SK-MEL-28 melanoma -36.8% | SK-MEL-2 melanoma 5.41% | SN12C renal -51.2% | UO-31 renal -91.3% | TK-10 renal -29.1% | ACHN renal -53.5% | CAKI-1 renal -7.84% | A498 renal -39.7% | CCRF-CEM leukemia -5.67% | MOLT-4 leukemia 2.26% | SR leukemia -17.3%

c1ccc(CP(Cc2ccccc2)c2ccccc2)cc1
inactive: HT29 colon 88.2% | SNB-75 CNS 101% | SNB-19 CNS 105% | U251 CNS 93.6% | PC-3 prostate 86.2% | SK-MEL-5 melanoma 99% | UACC-62 melanoma 99.3% | LOX IMVI melanoma 86.8% | SK-MEL-28 melanoma 110% | SK-MEL-2 melanoma 97% | SN12C renal 100% | UO-31 renal 73.8% | TK-10 renal 98.6% | ACHN renal 102% | CAKI-1 renal 92.3% | A498 renal 103% | CCRF-CEM leukemia 89.5% | MOLT-4 leukemia 92.5% | SR leukemia 82.3%

Cc1[nH]nc2c1C(c1cnn(C)c1)C(C#N)=C(N)O2 (centres undefined)
inactive: HT29 colon 114% | SNB-75 CNS 73.6% | SNB-19 CNS 98.2% | U251 CNS 102% | PC-3 prostate 91.2% | SK-MEL-5 melanoma 105% | UACC-62 melanoma 111% | LOX IMVI melanoma 94.9% | SK-MEL-28 melanoma 110% | SK-MEL-2 melanoma 93.8% | SN12C renal 103% | UO-31 renal 81.3% | TK-10 renal 102% | ACHN renal 104% | CAKI-1 renal 102% | A498 renal 69.9% | CCRF-CEM leukemia 101% | MOLT-4 leukemia 98.6% | SR leukemia 89.3%

COc1ccc(Cn2c(C(N)=O)cc3c2-c2nc(N)ncc2CCC3)cc1
inactive: HT29 colon 93.2% | SNB-75 CNS 97.2% | SNB-19 CNS 102% | U251 CNS 99.3% | PC-3 prostate 99.3% | SK-MEL-5 melanoma 98.7% | UACC-62 melanoma 95.4% | LOX IMVI melanoma 107% | SK-MEL-28 melanoma 99.2% | SK-MEL-2 melanoma 105% | SN12C renal 106% | UO-31 renal 82.6% | TK-10 renal 108% | ACHN renal 97.1% | CAKI-1 renal 105% | A498 renal 76.2% | CCRF-CEM leukemia 95.8% | MOLT-4 leukemia 108% | SR leukemia 108%

CCOC(=O)C1(CC(C)C)CCOC1=O (centres undefined)
inactive: HT29 colon 104% | SNB-75 CNS 86.8% | SNB-19 CNS 102% | U251 CNS 95.2% | PC-3 prostate 93.3% | SK-MEL-5 melanoma 104% | UACC-62 melanoma 96.7% | LOX IMVI melanoma 96.8% | SK-MEL-28 melanoma 103% | SK-MEL-2 melanoma 113% | SN12C renal 94.7% | UO-31 renal 90.1% | TK-10 renal 106% | ACHN renal 98.2% | CAKI-1 renal 92.4% | A498 renal 107% | CCRF-CEM leukemia 92.2% | MOLT-4 leukemia 100% | SR leukemia 104%

COc1ccc(-c2nc(-c3nc4cc(Cl)c(F)cc4[nH]3)c3ccccn23)cc1
inactive: HT29 colon 31.5% | SNB-75 CNS 66.2% | SNB-19 CNS 55.5% | U251 CNS 62.5% | PC-3 prostate 34.6% | SK-MEL-5 melanoma 59.4% | UACC-62 melanoma 74.5% | LOX IMVI melanoma 65.9% | SK-MEL-28 melanoma 91.8% | SK-MEL-2 melanoma 50% | SN12C renal 66.3% | UO-31 renal 28% | TK-10 renal 64.7% | ACHN renal 79.1% | CAKI-1 renal 67.1% | A498 renal 32.4% | CCRF-CEM leukemia 35.6% | MOLT-4 leukemia 43.4% | SR leukemia 33.7%

C[C@@H]1C=C2C(=O)O[C@@H]3CC[C@H](C1)[C@]23O
inactive: HT29 colon 73.8% | SNB-75 CNS 69.3% | SNB-19 CNS 105% | U251 CNS 87.6% | PC-3 prostate 87.2% | SK-MEL-5 melanoma 92.8% | UACC-62 melanoma 91.6% | LOX IMVI melanoma 55.1% | SK-MEL-28 melanoma 88.1% | SK-MEL-2 melanoma 97.3% | SN12C renal 81% | UO-31 renal 63.4% | TK-10 renal 75.8% | ACHN renal 72.3% | CAKI-1 renal 50.6% | A498 renal 129% | CCRF-CEM leukemia 18.6% | MOLT-4 leukemia 62.8% | SR leukemia 18.6%

COc1cc(/C=C2\CCCC3=C2N=C2SC=NN2C3c2cc(OC)c(OC)c(OC)c2)cc(OC)c1OC (centres undefined)
inactive: SNB-75 CNS 19.7% | SNB-19 CNS 46.4% | PC-3 prostate 66.4% | SK-MEL-5 melanoma 16.3% | SK-MEL-28 melanoma 42.5% | SK-MEL-2 melanoma 89.3% | UO-31 renal 36% | TK-10 renal 17.5% | ACHN renal 15.3% | A498 renal 24.5%
active: HT29 colon 3.26% | U251 CNS 8.08% | UACC-62 melanoma -51.7% | LOX IMVI melanoma -36.9% | SN12C renal 7.13% | CAKI-1 renal 9.47% | CCRF-CEM leukemia 2.74% | MOLT-4 leukemia -2.28% | SR leukemia 7.88%

CC(=O)C1CCC2C3CC(F)C4=CC(=O)CCC4(C)C3C(O)CC12C (centres undefined)
inactive: HT29 colon 101% | SNB-75 CNS 103% | SNB-19 CNS 109% | U251 CNS 104% | PC-3 prostate 90.6% | SK-MEL-5 melanoma 102% | UACC-62 melanoma 103% | LOX IMVI melanoma 101% | SK-MEL-28 melanoma 112% | SK-MEL-2 melanoma 137% | SN12C renal 92% | UO-31 renal 75.8% | TK-10 renal 122% | ACHN renal 99.7% | CAKI-1 renal 96.1% | A498 renal 116% | CCRF-CEM leukemia 93.6% | MOLT-4 leukemia 85.8% | SR leukemia 92.9%
